# Test results reported in PubChem BioAssay AID1347046 (National Center for Advancing Translational Sciences (NCATS), 2019).
# Among all 1,400 compounds or so, about 940 (67%) were called active. Inconclusive results (about 27%) are left out. Calls follow the shape of the full dose curve. The set was probably picked from earlier hits. Only a sample is shown.
# Molecular target: Atrial natriuretic peptide receptor 2 (Homo sapiens) (UniProt P20594)
# Assay: Natriuretic polypeptide receptor (hNpr2) antagonism - Subtype selectivity assay; also: nearly all actives have a fitted effect of over 70% in size
# Details: HEK293 hNpr2 GloSensor cGMP luminescence, CNP-stimulated; series mostly up to 57.6 µM
# Procedure: F. Fan, B. F. Binkowski, B. L. Butler, P. F. Stecha, M. K. Lewis, K. V. Wood, Novel genetically encoded biosensors using firefly luciferase. ACS Chem Biol 3, 346-351 (2008).
# PROTOCOL TABLE (as described by Inglese J, Shamu CE and Guy RK. 2007) SEQUENCE No. (e.g., 1, 2, 3, etc.); PARAMETER (e.g., Cells, Incubation, Reagent, etc.); VALUE and DESCRIPTION. 1. Cells. Seed 1500 HEK293 cGMP-sensor cells expressing hNpr2 per well in 4uL into Greiner 1536-well white/solid bottom high base, TC plates. 2. Incubation. Incubate plated cells at 37C in 5% CO2, 95% RH overnight. 3. Reagent. Add 1uL per well GloSensor reagent from Promega (2% final concentration) or CO2 independent media vehicle control to respective columns of Greiner 1536-well plates. 4. Incubation. Incubate plated cells at ambient temperature for 2 h., protect from light. 5. Compounds. Library compounds and DMSO vehicle control added at 23nL per well, transferred by Pin Tool. 6. Incubation. Incubate plated cells for 30 min. at ambient temperature, protect from light. 7. Detector. GloSensor baseline pre-read luminescence measured using CCD-based camera (Viewlux). 8. Compound. Add 1uL of hNppC peptide to 1 nM final concentration to stimulate hNpr2 or CO2 independent media as vehicle control. 9. Incubation. Incubate treated cells at ambient temperature for 20 min., protect from light. 10. Detector. GloSensor post-hNppC luminescence measured using CCD-based camera (Viewlux). NOTES (numbers refer to Sequence numbers above) 1. HEK293 cells expressing hNpr2 and GIP/pGS-40F were grown to 85-95% confluence (48-72 h) in T175 culture flasks (CO2 independent media supplemented with 10% FBS, 1% Pen/Strep antibiotics, and 1 ug/mL puromycin). Trypsinize and harvest cells from T175 culture flasks and filter through 40 um cell strainer. Cells counted with Invitrogen Countess (30,000,000 - 50,000,000 cells/flask). Cells diluted to a final concentration of 375 cells/uL in CO2 independent media and a Millipore multidrop used to dispense 1500 cells per well (4uL/well) into 13 1536-well Greiner White/Solid bottom, high base tissue-culture treated (TC) plates and one Aurora 1536-well Black/Clear bottom, low base, TC plate (for visual inspection of cell health throughout the duration of the assay). 2. Cells incubated for 24 h. at 37C in 95% RH incubator with metal lid having gas-exchange holes. 3. Prepare GloSensor Reagent (Promega): Reconstitute GloSensor luciferase substrate by adding 8.2mL Hepes buffer to 250mg substrate, mix well, protect from light and stored at -80C. Prepare a fresh 12% GloSensor solution in CO2 independent supplemented plating media (see above). Mix well and store at ambient temperature, protected from light. 1uL 12% GloSensor Luciferase Reagent added (2% final concentration) to respective columns of 13 x 1536-well Greiner plate with BioRaptr, 1uL CO2 independent plating media added to respective columns as vehicle control with BioRaptr. 4. Cells incubated for 2 h. at ambient temperature, protected from light with metal lid having gas-exchange holes. 5. 23nL of library compounds or DMSO vehicle control transferred to 13 Greiner white/solid bottom high base, TC plates in 11 interplate 1:3 titrations (see Yasgar, A. et al. 2008) with Pintool. 6. Cells incubated for 30-50 min. at ambient temperature protected from light with metal lid having gas-exchange holes. 7. Read cellular baseline GloSensor luminescence in presence of test library compounds on the ViewLux [Exposure = 10 s.; Gain = High; Speed = Slow; and Binning = 2X.] 8. hNppC peptide agonist solution prepared at 1 mM (in H2O) stock concentration. From this a working dilution was prepared at 6 nM in CO2 Independent media. 1uL of 6 nM hNppC agonist (1 nM final concentration) or CO2 Independent media vehicle control dispensed into respective columns of 13 x Greiner 1536-well white/solid bottom, tissue culture plates with BioRaptr. 9. Cells incubated for 20 min. at ambient temperature, protected from light with metal lid having gas-exchange holes. 10. […]
# Potency is read from the fitted curve at half-maximal effect.
# Sequence of Atrial natriuretic peptide receptor 2 (Homo sapiens) (P20594 whole entry, looked up): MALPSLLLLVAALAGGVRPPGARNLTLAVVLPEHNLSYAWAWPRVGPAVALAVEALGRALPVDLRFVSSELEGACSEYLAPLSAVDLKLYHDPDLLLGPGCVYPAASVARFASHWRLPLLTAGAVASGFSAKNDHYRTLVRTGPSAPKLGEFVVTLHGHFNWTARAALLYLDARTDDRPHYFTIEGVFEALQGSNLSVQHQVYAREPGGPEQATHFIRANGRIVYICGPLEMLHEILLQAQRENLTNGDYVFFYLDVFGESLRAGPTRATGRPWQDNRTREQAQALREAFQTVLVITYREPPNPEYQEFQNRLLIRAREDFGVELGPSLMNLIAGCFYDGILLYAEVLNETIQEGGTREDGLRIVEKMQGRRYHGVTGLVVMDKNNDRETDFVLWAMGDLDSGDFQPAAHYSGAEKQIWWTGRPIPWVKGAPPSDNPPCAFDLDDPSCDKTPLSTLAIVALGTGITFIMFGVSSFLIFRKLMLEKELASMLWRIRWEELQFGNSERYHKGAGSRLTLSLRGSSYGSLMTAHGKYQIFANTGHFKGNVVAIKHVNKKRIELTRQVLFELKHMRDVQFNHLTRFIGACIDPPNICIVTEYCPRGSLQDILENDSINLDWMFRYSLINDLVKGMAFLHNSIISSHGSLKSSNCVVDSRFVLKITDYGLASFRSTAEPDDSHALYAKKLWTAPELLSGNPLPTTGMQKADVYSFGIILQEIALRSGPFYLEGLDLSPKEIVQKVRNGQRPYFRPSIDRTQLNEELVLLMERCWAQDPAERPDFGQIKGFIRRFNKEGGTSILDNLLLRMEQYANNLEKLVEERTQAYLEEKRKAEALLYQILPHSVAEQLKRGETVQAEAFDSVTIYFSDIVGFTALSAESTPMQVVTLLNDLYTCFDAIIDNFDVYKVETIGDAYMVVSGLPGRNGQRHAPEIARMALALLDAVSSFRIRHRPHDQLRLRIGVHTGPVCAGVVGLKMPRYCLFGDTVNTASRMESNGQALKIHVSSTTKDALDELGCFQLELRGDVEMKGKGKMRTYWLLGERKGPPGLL
row,Structure (SMILES),Potency
1,O=C(c1ccc(F)cc1F)N1CCN(c2cc(-c3ccc(Cl)cc3)[nH]n2)CC1,19.3 µM (active)
2,O=C1c2cnc(-c3ccc(Cl)cc3)nc2OCCN1Cc1ccccc1,35.3 µM (active)
3,C1CCC(COCCc2noc(C3CNC3)n2)C1,21.7 µM (active)
4,CCc1ccc(C(=O)N2CCN(c3cc(-c4ccc(F)cc4)[nH]n3)CC2)cc1,21.7 µM (active)
5,O=C(c1cc(F)ccc1Cl)N1CCN(c2cc(-c3ccc(F)cc3)[nH]n2)CC1,24.3 µM (active)
6,Cc1ccc2c(c1)nc1n2[C@@H](CNS(=O)(=O)c2ccccc2)COC1,31.4 µM (active)
7,Cc1ccc2nc(C3CCCN(Cc4ccc(C#N)cc4)C3)[nH]c(=O)c2c1 (centres undefined),24.3 µM (active)
8,O=C(c1ccccc1)N1CCNc2cnc(Nc3cccc(C(F)(F)F)c3)nc2C1,28 µM (active)
9,Cc1cc(N2CCCC(Cn3cc(Cc4ccccc4)nn3)C2)nc(N)n1 (centres undefined),9.68 µM (active)
10,CCN(CCCNC(=O)c1nnn2cc(-c3ccccc3)[nH]c(=O)c12)c1ccccc1,inactive
11,Cc1ccc(C(=O)N2CCN(c3cc(-c4ccc(Cl)cc4)[nH]n3)CC2)c(C)c1,9.68 µM (active)
12,Cc1c[nH]c(CN2CCCC(CCc3ccc(F)cc3F)C2)c(C)c1=O (centres undefined),3.85 µM (active)
13,COc1ccc(C2Cn3nnc(C(=O)N4CCN(C(=O)c5cccc(Cl)c5)CC4)c3CO2)cc1 (centres undefined),15.3 µM (active)
14,O=c1[nH]c(C2CCCN(Cc3ccccn3)C2)nn1-c1ccc(Cl)cc1 (centres undefined),10.9 µM (active)
15,CC(C)(C)c1csc(NC(=O)c2ccc3c(c2)OCCN(C2CCC2)C3)n1,35.3 µM (active)
16,O=C(c1ccc(F)cc1Cl)N1CCC(n2cc(-c3nc(-c4ccccc4)no3)nn2)C1 (centres undefined),5.44 µM (active)
17,CC(C)c1cc(C(=O)N2CCC(n3cc(-c4ccccn4)nn3)CC2)n(C)n1,19.3 µM (active)
18,COc1ccc(CC(=O)N2CCC(Cc3nc(-c4ccccc4)no3)CC2)cc1OC,15.3 µM (active)
19,CN(Cc1csc(-c2ccccc2)n1)c1cc(C2CC(O)C2)nc(N)n1 (centres undefined),3.85 µM (active)
20,COc1ccc(-c2noc(CC3CCN(C(=O)Cc4ccc(OC)c(OC)c4)CC3)n2)cc1,5.44 µM (active)
21,O=C(NCC1CC1)c1nc2c(o1)CCN(Cc1cccc(F)c1F)CC2,28 µM (active)
22,Cc1cccc(CN2CCc3nc(C(=O)Nc4ccc(Cl)cc4)oc3CC2)c1,12.5 µM (active)
23,COc1ccc(-c2noc(CC3CCN(C(=O)CC4CCCCC4)CC3)n2)cc1,12.2 µM (active)
24,COc1ccc(OCC2(C)COc3ccc(C(=O)Nc4cccnc4)cc3N2)cc1 (centres undefined),35.3 µM (active)
25,COc1cccc(-c2noc(CC3CCN(C(=O)c4ccc(F)cc4)CC3)n2)c1,6.11 µM (active)

row,Structure (SMILES),Potency
1,Cc1ccc(OCc2nc(C3CCN(C(=O)CCc4nc5ccc(Cl)cc5[nH]4)CC3)no2)cc1,24.3 µM (active)
2,CN1CCN(C(=O)C(C)(C)Oc2nn(Cc3cccc(Cl)c3)c3ccccc23)CC1,19.8 µM (active)
3,Cc1nc(-c2ccncc2)ncc1C(C)Nc1ncnc(C)c1C (centres undefined),17.2 µM (active)
4,O=[S+]1([O-])NCC2(CCCN(Cc3ccc(C(F)(F)F)cc3)C2)Oc2ncccc21 (centres undefined),15.3 µM (active)
5,OC1(Cc2cc(-c3ccccc3)no2)CCN(c2ncncn2)CC1,8.62 µM (active)
6,Cc1nn2c(c1-c1ccccc1-c1ccccc1)N(CC1CC1)CCC2,3.14 µM (active)
7,O=C1Nc2ccccc2CN(Cc2ccccc2)C12CCNCC2,17.2 µM (active)
8,COc1cccc(CNC(=O)Cn2c(N(C)Cc3ccccc3)nc(C)cc2=O)c1OC,27.3 µM (active)
9,Cc1noc(C)c1-c1cc(-c2ccccc2Oc2ccccc2)cn2cncc12,11.1 µM (active)
10,O=C(NCc1nnc2cc(-c3nc(C4CC4)no3)ccn12)c1ccc(F)cc1Cl,13.7 µM (active)
11,O=C(c1ccccn1)N1CC(Oc2ccc(-c3noc(C4CC4)n3)cc2)C1,19.3 µM (active)
12,O=C1NCN(Cc2ccc(Cl)cc2)C12CCN(Cc1ccccc1)CC2,19.3 µM (active)
13,O=C(Cc1c[nH]c2ncc(-c3ccccc3F)cc12)N1CCOCC1,15.7 µM (active)
14,O=C(c1ccccc1)N1CCC(C(=O)N2CCC(Cc3nc(-c4ccc(F)cc4)no3)CC2)CC1,19.3 µM (active)
15,CC1(C(=O)NCc2ccc3c(c2)OCO3)CCc2cnc(NCc3ccccc3)nc21 (centres undefined),35.3 µM (active)
16,COc1ccc(C(=O)N2CCC(n3cc(-c4nc(C(C)C)no4)nn3)CC2)cc1F,inactive
17,CC1=NS(=O)(=O)N(C)C=C1C(=O)OCc1nc(-c2ccc(C)cc2)no1,13.7 µM (active)
18,COc1ccccc1Nc1cnc2ccc(N(C)Cc3cccnc3)nn12,28 µM (active)
19,COc1cccc(NC(=O)Cn2c(N(C)Cc3ccccc3)nc(C)cc2=O)c1,12.2 µM (active)
20,O=C(c1ccc2cc[nH]c2c1)N1CCC2(CC1)N=C(c1ccc(Cl)cc1)NO2,21.7 µM (active)
21,O=C(c1ccc(Cl)cc1)N1CCCC(n2cc(-c3nc(-c4ccccc4)no3)nn2)C1 (centres undefined),21.7 µM (active)
22,CN(C)CCNC(=O)C(C)(C)Oc1nn(Cc2cccc(Cl)c2)c2ccccc12,31.4 µM (active)
23,COc1ccc(CCNC(=O)c2noc(-c3ccc(C)cc3)n2)cc1OC,21.7 µM (active)
24,COc1ccc(CN2C(=O)CO[C@H]3CN(Cc4ccc5c(c4)OCO5)C[C@H]32)cc1,31.4 µM (active)
